This is an account of results in PubChem BioAssay.

Assay [1] can be described thus: inhibitors of TNFa-induced NFkB p65 translocation, primary screen, imaging, HUVEC, MLSMR starter and 10KST1 sets (AID 438;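 active means inhibition above 20% together with a positive visual image hit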;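 further: compound added about 3h40 before a 20 min TNFalpha stimulation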;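 on inhibition: signal is the nuclear over cytoplasmic p65 intensity ratio per well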). To be noted: HUVEC TNFa-induced p65 nuclear translocation; cell count: measured here: nuclei count (cytotoxicity indicator), at 2.08 µM; inhibition: at 2 µM, stronger effect = higher value, 0% TNFa-plus-vehicle, 100% no-TNFa wells.
The nature of assay [2]: inhibitors of mutant huntingtin aggregation, primary screen, imaging, exon1htt(103Q)mCFP cells, high-content imaging (AID 483;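 active means visual image review flags a hit and inhibition of aggregation exceeds 20%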;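 further: compound exposure lasted 3 days before fixation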;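 on nuclei count: percent of the per-plate median nuclei count of sample wells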). The following applies: exon1htt(103Q)mCFP cell line, aggregate imaging, at 2 µM; inhibition of aggregation: stronger effect = higher value; nuclei count: measured here: cell count, toxicity.
A short description of assay [3]: inhibitors of E-selectin induction by TNFa, primary screen, imaging, HUVEC, immunofluorescence, MLSMR starter and 10KST1 sets (AID 487).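 On inhibition: signal is fraction of cell area covered by stained E-selectin grains.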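 On nuclei count: 100% = median nuclei count of all wells on the same plate.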 The following applies: HUVEC TNFalpha-induced E-selectin immunofluorescence imaging, at 2 µM; inhibition: stronger effect = higher value; nuclei count: measured here: cell number, toxicity.
Assay [4] concerns the target Voltage-gated potassium channel subunit beta-2 (Rattus norvegicus) (UniProt P62483). The assay is described as follows: KvBeta enzyme negative modulators, primary screen, biochemical, NADPH fluorescence (AID 622;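 active means fluorescence slope higher than the sample average by over 3 SD, cut at about -0.22 in these data, passing the limit was not always enough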;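 further: slope of raw intensity against log time taken from 70 to 1610 s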). The following applies: recombinant KvBeta, 4-cyanobenzaldehyde reduction, at 10 µM, stronger effect = higher value.
Assay [5] shares this target. The assay is described as follows: KvBeta positive modulators, primary screen, biochemical, NADPH fluorescence (AID 623;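 active means NADPH fluorescence slope more negative than the mean of all samples by about 3 SD, 99.7% confidence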;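 further: fluorescence intensity change per second fitted from 20 to 320 s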). The following applies: Recombinant KvBeta, NADPH fluorescence decrease slope, 10 min; at 10 µM; stronger effect = lower value.
Assay [6] addresses Alpha-2C adrenergic receptor (Homo sapiens) (UniProt P18825). As to the kind of experiment: modulators of alpha2C/GIRK thallium flux, primary screen, cell-based, HEK293 alpha2C/GIRK1/2 (AID 624;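 active means fluorescence slope after compound addition differing from the mean of all screened samples at 99.7% confidence, in either direction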;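 further: slope of fluorescence ratio to pre-addition baseline per second over 15 to 24 s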). The following applies: thallium flux BTC fluorescence, at 10 µM, actives lie on both sides.
A short description of assay [7]: inhibitors of Sendai virus-induced IRF3 signaling, primary screen, TLR/RLR signaling modifier project, cell-based, Sendai virus stimulus, luciferase, 10K MLSCN set (AID 602276;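 active means inhibition at or above 50% at 10 µM; inactive means inhibition below 50%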;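 further: firefly luciferase from ISG56 promoter only with Renilla not read in this screen; 0% = Sendai virus plus DMSO and 100% = medium plus DMSO without virus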). The following applies: HEK293 RL24 IRF3 luciferase reporter, at 10 µM, stronger effect = higher value.
A short description of assay [8]: inhibitors of poly I:C-induced TLR3 signaling, primary screen, cell-based, poly I:C stimulus, luciferase, 10K MLSCN set (AID 602277;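 active means inhibition of the reporter signal at or above 50%; inactive means inhibition below 50%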). The following applies: HEK293-TLR3 RL24 IRF3 luciferase reporter, at 10 µM, stronger effect = higher value.

Calls of active or inactive are those of the source.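 How the source made its calls, unless noted: active means visually confirmed hit in the image check and inhibition above 20%; inconclusive means visually confirmed hit but inhibition not above 20%; inactive means no visual hit in the image check.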

Chain of Alpha-2C adrenergic receptor (Homo sapiens) (P18825 whole entry, looked up): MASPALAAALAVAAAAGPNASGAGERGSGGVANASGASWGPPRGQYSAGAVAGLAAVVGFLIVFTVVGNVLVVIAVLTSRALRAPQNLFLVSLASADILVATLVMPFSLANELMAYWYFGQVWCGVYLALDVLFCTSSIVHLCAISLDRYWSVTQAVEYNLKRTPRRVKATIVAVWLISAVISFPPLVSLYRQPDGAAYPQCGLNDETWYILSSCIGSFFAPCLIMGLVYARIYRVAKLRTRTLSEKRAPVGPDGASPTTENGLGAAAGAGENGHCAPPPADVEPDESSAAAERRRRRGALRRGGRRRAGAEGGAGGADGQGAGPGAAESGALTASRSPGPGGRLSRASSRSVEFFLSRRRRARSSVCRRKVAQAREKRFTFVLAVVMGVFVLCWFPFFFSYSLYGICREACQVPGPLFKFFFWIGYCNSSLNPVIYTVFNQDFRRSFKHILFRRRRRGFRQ
Chain of Voltage-gated potassium channel subunit beta-2 (Rattus norvegicus) (P62483 whole entry, looked up): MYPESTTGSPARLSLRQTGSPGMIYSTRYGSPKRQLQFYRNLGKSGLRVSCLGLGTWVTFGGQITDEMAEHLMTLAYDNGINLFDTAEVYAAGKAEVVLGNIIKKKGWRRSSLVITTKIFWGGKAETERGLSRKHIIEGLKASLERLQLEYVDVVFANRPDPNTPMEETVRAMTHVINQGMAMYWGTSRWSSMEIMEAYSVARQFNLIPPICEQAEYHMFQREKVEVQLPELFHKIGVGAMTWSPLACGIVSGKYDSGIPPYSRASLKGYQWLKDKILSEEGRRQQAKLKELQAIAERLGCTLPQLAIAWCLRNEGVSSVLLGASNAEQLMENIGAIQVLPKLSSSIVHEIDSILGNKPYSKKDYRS

On to `CCOc1ccc(S(=O)(=O)NCC2CCCO2)c2cccnc12` (centres undefined), for which the cell count in assay [1] amounted to 365. Besides, the inhibition in assay [1] was -1.7% (inactive); in assay [3], 36.8% (inactive); in assay [7], 17.5% (inactive); in assay [8], 21.3% (inactive). The inhibition of aggregation in assay [2] was -30.7% (inactive). Also, the nuclei count was 104% in assay [2] and 105% in assay [3]. Besides, the fluorescence slope in assay [4] was -0.497 (inactive). Moreover, the NADPH fluorescence slope in assay [5] is 8e-05 (inactive). In addition, in assay [6], the slope was 0.00707 (inactive).

Consider `CCOC(=O)C(NC(=O)c1ccccc1)(Nc1cc(C)on1)C(F)(F)F` (centres undefined), for which the cell count in assay [1] came to 379. The inhibition in assay [1] was 2.6% (inactive); in assay [3], 0.6% (inactive); in assay [7] it was 14.5% (inactive); in assay [8], 24.7% (inactive). The inhibition of aggregation in assay [2] was -4.6% (inactive). The figures for the nuclei count in assay [2] and in assay [3] were 101% and 88.4%, respectively. Besides, in assay [4], the fluorescence slope was -0.494 (inactive). Also, the NADPH fluorescence slope in assay [5] was -1.9e-05 (inactive). Besides, the slope in assay [6] is 0.00554 (inactive).

`c1cn2cc(CSC3CCCCC3)nc2s1`: the cell count in assay [1] was 641. Moreover, the inhibition in assay [1] is 11% (inactive); in assay [3], -53.3% (inactive); in assay [7] it was -32.1% (inactive); in assay [8] it was -53% (inactive). Also, the inhibition of aggregation in assay [2] is 12.1% (inactive). Further, the nuclei count was 107% in assay [2] and 140% in assay [3]. In addition, in assay [4], the fluorescence slope is -0.585 (inactive). In addition, the NADPH fluorescence slope in assay [5] is -4.6e-05 (inactive). In addition, the slope in assay [6] is 0.00605 (inactive).

For `COc1ccccc1Nc1ccc(C(=O)NC2CCCCC2)cn1`, the cell count in assay [1] is 406. The inhibition in assay [1] was 1% (inactive); in assay [3], -13.6% (inactive); in assay [7], -10.5% (inactive); in assay [8], -22.4% (inactive). In addition, in assay [2], the inhibition of aggregation was 1.1% (inactive). Further, the figures for the nuclei count in assay [2] and in assay [3] were 108% and 110%, respectively. Further, in assay [4], the fluorescence slope is -0.39 (inactive). In assay [5], the NADPH fluorescence slope is -5.7e-05 (inactive). The slope in assay [6] is 0.00711 (inactive).

On to `O=C(CN1C(=O)c2ccccc2C1=O)Nc1ccccc1C(=O)N1CCCC1`, for which, in assay [1], the cell count was 407. The inhibition was 4% (inactive) in assay [1], -13.3% (inactive) in assay [3], 4.76% (inactive) in assay [7] and 11.3% (inactive) in assay [8]. Also, the inhibition of aggregation in assay [2] was -27.4% (inactive). Further, the nuclei count came to 112% in assay [2] and 97.4% in assay [3]. For the same compound, in assay [4], the fluorescence slope is -0.594 (inactive). Moreover, in assay [5], the NADPH fluorescence slope was -2.3e-05 (inactive). Besides, the slope in assay [6] is 0.00562 (inactive).

In the case of `O=C(C1CCC(CNc2c(N3CCCCC3)c(=O)c2=O)CC1)N1CCc2ccccc2C1` (centres undefined), the cell count in assay [1] was 557. For the same compound, the inhibition is 8.9% (inactive) in assay [1], 44% (inactive) in assay [3], 8.75% (inactive) in assay [7] and 33.5% (inactive) in assay [8]. For the same compound, in assay [2], the inhibition of aggregation is -6.5% (inactive). For the same compound, the nuclei count in assay [2] was found to be 95.1%; in assay [3], 97.9%. The fluorescence slope in assay [4] is -0.51 (inactive). Also, in assay [5], the NADPH fluorescence slope is -1.9e-05 (inactive). Besides, in assay [6], the slope was 0.00576 (inactive).

For `COc1ccc(-c2noc(CSc3nc(N)c(-c4ccccc4)c(=O)[nH]3)n2)cc1OC`, the cell count in assay [1] was 338. Besides, the inhibition in assay [1] was 5.8% (inactive); in assay [3] it was -12.1% (inactive); in assay [7], 12% (inactive); in assay [8] it was 15.6% (inactive). In assay [2], the inhibition of aggregation was -0.8% (inactive). Moreover, the nuclei count in assay [2] came to 97.1%; in assay [3], 122%. The fluorescence slope in assay [4] was -0.441 (inactive). Besides, the NADPH fluorescence slope in assay [5] is 2.8e-05 (inactive). Also, in assay [6], the slope was 0.00653 (inactive).

With `Cc1cc(C(=O)NCCN2CCN(c3cccc(Cl)c3)CC2)n(-c2ccccc2)n1`, the cell count in assay [1] was 647. The inhibition in assay [1] is 5.5% (inactive); in assay [3] it was -50.5% (inactive); in assay [7], 16.7% (inactive); in assay [8], 35% (inactive). Moreover, the inhibition of aggregation in assay [2] was -25.2% (inactive). The nuclei count was 78.7% in assay [2] and 108% in assay [3]. Besides, the fluorescence slope in assay [4] was -0.531 (inactive). Moreover, the NADPH fluorescence slope in assay [5] is -2.8e-05 (inactive). The slope in assay [6] was 0.00538 (inactive).

On to `CC(CCc1ccccc1)NCc1ccncc1` (centres undefined), for which the cell count in assay [1] was determined as 564. In addition, the inhibition in assay [1] was 3% (inactive); in assay [3], -75.4% (inactive); in assay [7] it was 12.9% (inactive); in assay [8], 23.5% (inactive). The inhibition of aggregation in assay [2] was -1.8% (inactive). For the same compound, the nuclei count in assay [2] was determined as 109%; in assay [3], 130%. Besides, the fluorescence slope in assay [4] was -0.409 (inactive). For the same compound, the NADPH fluorescence slope in assay [5] is -1.4e-05 (inactive). In addition, the slope in assay [6] was 0.00748 (inactive).

For the compound `COC(=O)c1cc2oc(C)cc2n1CC(=O)Nc1ccc(C)c(C)c1`, in assay [1], the cell count is 386. In addition, the inhibition is 9.1% (inactive) in assay [1], -84.5% (inactive) in assay [3], -0.339% (inactive) in assay [7] and 4.84% (inactive) in assay [8]. In addition, in assay [2], the inhibition of aggregation was 6.1% (inactive). Moreover, the nuclei count came to 103% in assay [2] and 115% in assay [3]. Further, in assay [4], the fluorescence slope was -0.337 (inactive). In assay [5], the NADPH fluorescence slope was -1.2e-05 (inactive). For the same compound, in assay [6], the slope was 0.00552 (inactive).

As to `COc1cccc(-c2nc(CS(=O)(=O)CC(=O)NCc3ccc(Cl)cc3)c(C)o2)c1`, the cell count in assay [1] turned out to be 840. Further, the inhibition in assay [1] was -2.3% (inactive); in assay [3], -41.4% (inactive); in assay [7], -3.28% (inactive); in assay [8] it was 18% (inactive). Further, the inhibition of aggregation in assay [2] is -4.4% (inactive). The nuclei count was 122% in assay [2] and 118% in assay [3]. For the same compound, in assay [4], the fluorescence slope was -0.554 (inactive). In addition, the NADPH fluorescence slope in assay [5] is 1.6e-06 (inactive). For the same compound, the slope in assay [6] is 0.00669 (inactive).

Take `COc1ccc(-c2cc(C(F)(F)F)nc(N3CCN(c4ccc(F)cc4)CC3)n2)cc1OC`: the cell count in assay [1] was determined as 827. Further, the inhibition in assay [1] was -10.7% (inactive); in assay [3] it was -107% (inactive); in assay [7] it was -20.5% (inactive); in assay [8], -7.7% (inactive). Besides, the inhibition of aggregation in assay [2] was -2.4% (inactive). Besides, the results for the nuclei count in assay [2] and in assay [3] were 105% and 122%, respectively. Moreover, in assay [4], the fluorescence slope was -0.52 (inactive). The NADPH fluorescence slope in assay [5] was 2.2e-05 (inactive). In addition, the slope in assay [6] was 0.00763 (inactive).

Regarding `O=C(O)c1cc(Cl)c(Cl)cc1C(=O)N1CCCC1`, the cell count in assay [1] came out at 291. The inhibition in assay [1] is 0% (inactive); in assay [3] it was 7% (inactive); in assay [7], 9.27% (inactive); in assay [8], 22.8% (inactive). The inhibition of aggregation in assay [2] was 14.8% (inactive). Further, the nuclei count in assay [2] came out at 88.1%; in assay [3], 104%. Moreover, the fluorescence slope in assay [4] was -0.311 (inactive). Also, the NADPH fluorescence slope in assay [5] was 4.1e-07 (inactive). The slope in assay [6] was 0.00644 (inactive).

In the case of `Cc1ccc(-c2noc(COc3ccccc3C)n2)cc1`, in assay [1], the cell count amounted to 607. Besides, the inhibition in assay [1] was -7.8% (inactive); in assay [3], 35.1% (inactive); in assay [7], -24.5% (inactive); in assay [8] it was -88.2% (inactive). Besides, the inhibition of aggregation in assay [2] is 12.3% (inactive). Also, the nuclei count came out at 110% in assay [2] and 129% in assay [3]. Besides, the fluorescence slope in assay [4] was -0.484 (inactive). Moreover, the NADPH fluorescence slope in assay [5] is 1.6e-05 (inactive). The slope in assay [6] is 0.0049 (inactive).
